Measured values published in the supplement of paper PMC10849652.
Targets with a hit are over-represented here; the source holds about 7,900 in all. About 0.6% of all pairs of compound and target were hits.

What was measured:
Assay in all cases: log2 fold change, soluble protein after heating vs DMSO (PISA); higher = thermal stabilisation; K562 cells, 10 uM, 30 min; active = over 0.2 and 3.5 SD of the protein, either way, in both replicates (recomputed)
[1] = compound: NC(=O)Nc1cc(-c2cccc(F)c2)sc1C(=O)N[C@H]1CCCNC1
Procedure, shortened: (§1)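 Soluble protein was defined as the supernatant after 21,000xg for 90 min. It came from K562 cells at 2×10^6 cells/mL given 10 μM compound for 30 min, heated in aliquots for 3 min across 48°C-58°C, pooled, and extracted in PBS with 0.5% NP-40 at 4°C, and was quantified by TMTpro 16plex LC-MS/MS with equalised channel sums. Thermal stability against control samples, from duplicates, is reported as log2 fold change.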

[2] = compound: NC(=O)c1cnc(N[C@@H]2CCCC[C@@H]2N)nc1Nc1cccc(-n2nccn2)c1
Procedure, shortened: as §1

[3] = compound: NC1(c2ccc(-c3nc4ccn5c(=O)[nH]nc5c4cc3-c3ccccc3)cc2)CCC1
Procedure, shortened: as §1

[4] = compound: NCC(=O)Nc1ccc(-n2nc(C(F)(F)F)cc2-c2ccc3c(ccc4ccccc43)c2)cc1
Procedure, shortened: as §1

entinostat = compound: Nc1ccccc1NC(=O)c1ccc(CNC(=O)OCc2cccnc2)cc1 [entinostat]
Procedure, shortened: as §1

vorinostat = compound: O=C(CCCCCCC(=O)Nc1ccccc1)NO [vorinostat]
Procedure, shortened: as §1

citarinostat = compound: O=C(CCCCCCNC(=O)c1cnc(N(c2ccccc2)c2ccccc2Cl)nc1)NO [citarinostat]
Procedure, shortened: as §1

silmitasertib = compound: O=C(O)c1ccc2c(c1)nc(Nc1cccc(Cl)c1)c1ccncc12 [silmitasertib]
Procedure, shortened: as §1

[5] = compound: O=C1NC(=O)C(c2cnc3ccccn23)=C1c1cn2c3c(cc(F)cc13)CN(C(=O)N1CCCCC1)CC2
Procedure, shortened: as §1

[6] = compound: c1cc(OCCN2CCCCC2)cc(-c2n[nH]c3ccc(-c4nnc[nH]4)cc23)c1
Procedure, shortened: as §1

entospletinib = compound: c1cn2cc(-c3ccc4cn[nH]c4c3)nc(Nc3ccc(N4CCOCC4)cc3)c2n1 [entospletinib]
Procedure, shortened: as §1

Measured: log2 fold change

PBK (UniProt Q96KB5)
inactive: [1] -0.1 | [2] -0.045 | [3] -0.098 | [4] -0.088 | entinostat 0.095 | vorinostat 0.154 | citarinostat 0.119 | silmitasertib 0.157 | [5] 0.02 | [6] -0.011 | entospletinib 0.109

PKN1 isoform 2 (UniProt Q16512)
inactive: [2] -0.141 | [3] -0.118 | [4] -0.128 | entinostat 0.039 | vorinostat 0.042 | citarinostat 0.024 | silmitasertib 0.024 | [5] -0.131 | [6] -0.157 | entospletinib 0.014
active: [1] -0.508

PSMD3 (UniProt O43242)
inactive: [1] -0.027 | [2] 0.009 | [3] -0.032 | [4] 0.041 | entinostat -0.02 | vorinostat -0.009 | citarinostat -0.009 | silmitasertib 0.008 | [5] 0.014 | [6] -0.082 | entospletinib 0.049

PTTG1IP (UniProt P53801)
inactive: [1] -0.033 | [2] 0.026 | [3] -0.222 | [4] 0.065 | entinostat 0.12 | vorinostat -0.077 | citarinostat -0.017 | silmitasertib 0.083 | [5] 0.017 | [6] 0.07 | entospletinib -0.044

PTPMT1 (UniProt Q8WUK0)
inactive: [1] -0.087 | [2] -0.264 | [3] -0.263 | [4] -0.166 | entinostat 0.073 | vorinostat 0.049 | citarinostat 0.014 | silmitasertib 0.032 | [5] -0.015 | [6] -0.082 | entospletinib -0.018

PEX13 (UniProt Q92968)
inactive: [1] -0.03 | [2] -0.086 | [3] -0.101 | [4] -0.034 | entinostat -0.051 | vorinostat -0.195 | citarinostat 0.023 | silmitasertib 0.025 | [5] 0.026 | [6] -0.015 | entospletinib 0.012

POLR2I (UniProt P36954)
inactive: [1] -0.025 | [2] 0.115 | [3] 0.102 | [4] 0.067 | entinostat 0.114 | vorinostat -0.243 | citarinostat -0.09 | silmitasertib 0.028 | [5] -0.091 | [6] -0.005 | entospletinib 0.306

PRMT3 (UniProt O60678)
inactive: [1] 0.042 | [2] -0.05 | [3] -0.187 | [4] -0.034 | entinostat 0.055 | vorinostat 0.041 | citarinostat 0.042 | silmitasertib -0.023 | [5] -0.027 | [6] -0.027 | entospletinib -0.036

PJA2 (UniProt O43164)
Sequence of UniProt O43164 (O43164 whole entry, looked up): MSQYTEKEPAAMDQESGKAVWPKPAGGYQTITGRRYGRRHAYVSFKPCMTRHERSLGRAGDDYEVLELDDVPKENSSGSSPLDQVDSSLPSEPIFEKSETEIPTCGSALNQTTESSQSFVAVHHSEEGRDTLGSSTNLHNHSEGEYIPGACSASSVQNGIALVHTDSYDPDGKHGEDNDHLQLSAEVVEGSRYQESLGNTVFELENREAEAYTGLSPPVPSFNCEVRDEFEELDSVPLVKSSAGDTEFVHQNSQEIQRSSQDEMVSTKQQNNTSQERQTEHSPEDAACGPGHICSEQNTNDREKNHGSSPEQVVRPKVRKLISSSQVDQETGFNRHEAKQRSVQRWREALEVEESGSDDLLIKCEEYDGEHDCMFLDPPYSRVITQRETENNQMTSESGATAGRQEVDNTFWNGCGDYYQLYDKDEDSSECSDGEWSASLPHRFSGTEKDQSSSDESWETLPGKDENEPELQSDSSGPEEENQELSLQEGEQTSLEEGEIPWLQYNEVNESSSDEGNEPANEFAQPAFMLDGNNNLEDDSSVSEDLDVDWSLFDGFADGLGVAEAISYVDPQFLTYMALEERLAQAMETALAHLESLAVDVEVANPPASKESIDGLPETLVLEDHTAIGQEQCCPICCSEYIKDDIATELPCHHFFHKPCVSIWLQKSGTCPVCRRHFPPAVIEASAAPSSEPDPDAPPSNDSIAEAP
inactive: [1] -0.006 | [2] -0.047 | [3] -0.049 | [4] 0.029 | entinostat 0.004 | vorinostat -0.001 | citarinostat -0.005 | silmitasertib 0.026 | [5] -0.059 | [6] -0.075 | entospletinib -0.009

PCYT1B (UniProt Q9Y5K3)
inactive: [1] -0.019 | [2] -0.007 | [3] -0.218 | [4] -0.03 | entinostat 0.043 | vorinostat -0.038 | citarinostat 0.084 | silmitasertib 0.077 | [5] -0.231 | [6] -0.025 | entospletinib 0.057

PLK1 (UniProt P53350)
Sequence of UniProt P53350 (P53350 whole entry, looked up): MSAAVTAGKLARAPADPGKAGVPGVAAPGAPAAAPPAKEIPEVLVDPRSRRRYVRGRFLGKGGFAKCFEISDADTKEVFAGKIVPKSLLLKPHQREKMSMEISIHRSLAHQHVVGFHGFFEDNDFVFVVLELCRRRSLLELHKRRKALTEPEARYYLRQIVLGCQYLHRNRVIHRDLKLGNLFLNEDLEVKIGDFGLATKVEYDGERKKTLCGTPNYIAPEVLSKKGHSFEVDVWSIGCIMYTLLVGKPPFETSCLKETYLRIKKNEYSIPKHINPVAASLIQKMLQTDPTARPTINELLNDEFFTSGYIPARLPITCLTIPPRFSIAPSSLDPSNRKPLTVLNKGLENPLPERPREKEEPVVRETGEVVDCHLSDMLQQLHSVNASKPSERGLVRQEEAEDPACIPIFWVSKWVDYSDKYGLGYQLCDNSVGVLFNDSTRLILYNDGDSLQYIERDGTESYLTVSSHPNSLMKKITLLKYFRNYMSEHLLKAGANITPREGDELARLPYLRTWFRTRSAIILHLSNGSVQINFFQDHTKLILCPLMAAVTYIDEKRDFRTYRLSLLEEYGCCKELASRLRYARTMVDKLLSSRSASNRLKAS
inactive: [2] 0.033 | [3] -0.024 | [4] 0.005 | entinostat -0.005 | vorinostat 0.002 | citarinostat 0.019 | silmitasertib -0.135 | [5] 0.032 | [6] -0.103 | entospletinib -0.022
active: [1] -0.399

PDCD4 (UniProt Q53EL6)
inactive: [1] -0.001 | [2] 0.011 | [3] -0.087 | [4] -0.064 | entinostat -0.044 | vorinostat 0.042 | citarinostat 0.059 | silmitasertib 0.145 | [5] -0.041 | [6] 0.092 | entospletinib -0.002

POMP (UniProt Q9Y244)
Sequence of UniProt Q9Y244 (Q9Y244 whole entry, looked up): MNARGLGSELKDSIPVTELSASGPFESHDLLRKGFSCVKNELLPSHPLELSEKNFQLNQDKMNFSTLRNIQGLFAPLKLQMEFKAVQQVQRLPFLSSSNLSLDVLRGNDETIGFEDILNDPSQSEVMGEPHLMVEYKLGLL
inactive: [1] 0.106 | [2] 0.039 | [3] -0.029 | [4] -0.024 | entinostat 0.05 | vorinostat -0.066 | citarinostat 0.026 | silmitasertib 0.022 | [5] -0.022 | [6] -0.01 | entospletinib -0.015

POLR2M (UniProt P0CAP2)
inactive: [1] -0.03 | [2] 0.035 | [3] -0.045 | [4] -0.085 | entinostat -0.032 | vorinostat -0.091 | citarinostat -0.019 | silmitasertib 0.043 | [5] 0.009 | [6] -0.008 | entospletinib -0.059

PHKG2 (UniProt P15735)
inactive: [2] 0.088 | [3] -0.064 | [4] -0.035 | entinostat -0.007 | vorinostat 0 | citarinostat 0.122 | silmitasertib 0.052 | [5] 0.023 | [6] -0.045
active: [1] 0.417 | entospletinib -0.279

PRKAR1A (UniProt P10644)
Sequence of UniProt P10644 (P10644 whole entry, looked up): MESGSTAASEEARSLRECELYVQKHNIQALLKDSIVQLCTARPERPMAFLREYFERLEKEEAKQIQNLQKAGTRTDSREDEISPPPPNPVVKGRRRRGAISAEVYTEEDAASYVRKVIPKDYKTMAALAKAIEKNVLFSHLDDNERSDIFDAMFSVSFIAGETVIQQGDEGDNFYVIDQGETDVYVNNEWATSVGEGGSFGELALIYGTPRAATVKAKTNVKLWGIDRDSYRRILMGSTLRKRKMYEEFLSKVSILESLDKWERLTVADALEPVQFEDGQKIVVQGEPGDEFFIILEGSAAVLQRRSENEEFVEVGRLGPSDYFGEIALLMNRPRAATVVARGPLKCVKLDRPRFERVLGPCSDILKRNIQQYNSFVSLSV
inactive: [1] -0.052 | [2] 0.191 | [3] 0.301 | [4] -0.041 | entinostat -0.068 | vorinostat -0.16 | citarinostat 0 | silmitasertib 0.166 | [5] 0.063 | [6] -0.04 | entospletinib 0.389

PRMT8 (UniProt Q9NR22)
inactive: [2] -0.149 | [3] -0.118 | [4] -0.054 | entinostat 0.21 | vorinostat 0.029 | citarinostat -0.031 | silmitasertib -0.039 | [5] -0.057 | [6] -0.006 | entospletinib 0
active: [1] 0.403

PDE12 (UniProt Q6L8Q7)
Sequence of UniProt Q6L8Q7 (Q6L8Q7 whole entry, looked up): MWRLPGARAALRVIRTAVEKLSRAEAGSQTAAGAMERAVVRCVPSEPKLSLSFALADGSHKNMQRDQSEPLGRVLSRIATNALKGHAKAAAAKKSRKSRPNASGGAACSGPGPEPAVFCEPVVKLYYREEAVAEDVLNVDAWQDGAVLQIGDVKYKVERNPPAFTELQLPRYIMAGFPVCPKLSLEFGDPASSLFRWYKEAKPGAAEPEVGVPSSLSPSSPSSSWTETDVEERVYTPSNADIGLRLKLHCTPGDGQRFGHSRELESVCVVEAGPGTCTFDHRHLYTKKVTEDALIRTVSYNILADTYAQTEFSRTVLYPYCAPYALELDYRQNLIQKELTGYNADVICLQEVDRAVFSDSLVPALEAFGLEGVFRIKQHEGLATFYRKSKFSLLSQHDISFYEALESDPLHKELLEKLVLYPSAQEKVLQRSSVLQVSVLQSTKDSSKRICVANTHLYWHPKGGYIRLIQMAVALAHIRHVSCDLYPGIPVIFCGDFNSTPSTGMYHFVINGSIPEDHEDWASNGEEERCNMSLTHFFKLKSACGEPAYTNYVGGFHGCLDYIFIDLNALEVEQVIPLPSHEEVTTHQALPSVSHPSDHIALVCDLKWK
inactive: [1] -0.036 | [2] 0.07 | [3] -0.069 | [4] -0.008 | entinostat 0.017 | vorinostat -0.003 | citarinostat 0.044 | silmitasertib -0.014 | [5] -0.089 | [6] 0.047 | entospletinib -0.033

PRKCA (UniProt P17252)
inactive: [1] -0.085 | [2] -0.134 | [3] -0.181 | [4] -0.029 | entinostat 0.057 | vorinostat 0.117 | citarinostat 0.028 | silmitasertib -0.045 | [5] -0.205 | [6] -0.091 | entospletinib -0.054

PSME4 (UniProt Q14997)
Sequence of UniProt Q14997 (Q14997 whole entry, looked up): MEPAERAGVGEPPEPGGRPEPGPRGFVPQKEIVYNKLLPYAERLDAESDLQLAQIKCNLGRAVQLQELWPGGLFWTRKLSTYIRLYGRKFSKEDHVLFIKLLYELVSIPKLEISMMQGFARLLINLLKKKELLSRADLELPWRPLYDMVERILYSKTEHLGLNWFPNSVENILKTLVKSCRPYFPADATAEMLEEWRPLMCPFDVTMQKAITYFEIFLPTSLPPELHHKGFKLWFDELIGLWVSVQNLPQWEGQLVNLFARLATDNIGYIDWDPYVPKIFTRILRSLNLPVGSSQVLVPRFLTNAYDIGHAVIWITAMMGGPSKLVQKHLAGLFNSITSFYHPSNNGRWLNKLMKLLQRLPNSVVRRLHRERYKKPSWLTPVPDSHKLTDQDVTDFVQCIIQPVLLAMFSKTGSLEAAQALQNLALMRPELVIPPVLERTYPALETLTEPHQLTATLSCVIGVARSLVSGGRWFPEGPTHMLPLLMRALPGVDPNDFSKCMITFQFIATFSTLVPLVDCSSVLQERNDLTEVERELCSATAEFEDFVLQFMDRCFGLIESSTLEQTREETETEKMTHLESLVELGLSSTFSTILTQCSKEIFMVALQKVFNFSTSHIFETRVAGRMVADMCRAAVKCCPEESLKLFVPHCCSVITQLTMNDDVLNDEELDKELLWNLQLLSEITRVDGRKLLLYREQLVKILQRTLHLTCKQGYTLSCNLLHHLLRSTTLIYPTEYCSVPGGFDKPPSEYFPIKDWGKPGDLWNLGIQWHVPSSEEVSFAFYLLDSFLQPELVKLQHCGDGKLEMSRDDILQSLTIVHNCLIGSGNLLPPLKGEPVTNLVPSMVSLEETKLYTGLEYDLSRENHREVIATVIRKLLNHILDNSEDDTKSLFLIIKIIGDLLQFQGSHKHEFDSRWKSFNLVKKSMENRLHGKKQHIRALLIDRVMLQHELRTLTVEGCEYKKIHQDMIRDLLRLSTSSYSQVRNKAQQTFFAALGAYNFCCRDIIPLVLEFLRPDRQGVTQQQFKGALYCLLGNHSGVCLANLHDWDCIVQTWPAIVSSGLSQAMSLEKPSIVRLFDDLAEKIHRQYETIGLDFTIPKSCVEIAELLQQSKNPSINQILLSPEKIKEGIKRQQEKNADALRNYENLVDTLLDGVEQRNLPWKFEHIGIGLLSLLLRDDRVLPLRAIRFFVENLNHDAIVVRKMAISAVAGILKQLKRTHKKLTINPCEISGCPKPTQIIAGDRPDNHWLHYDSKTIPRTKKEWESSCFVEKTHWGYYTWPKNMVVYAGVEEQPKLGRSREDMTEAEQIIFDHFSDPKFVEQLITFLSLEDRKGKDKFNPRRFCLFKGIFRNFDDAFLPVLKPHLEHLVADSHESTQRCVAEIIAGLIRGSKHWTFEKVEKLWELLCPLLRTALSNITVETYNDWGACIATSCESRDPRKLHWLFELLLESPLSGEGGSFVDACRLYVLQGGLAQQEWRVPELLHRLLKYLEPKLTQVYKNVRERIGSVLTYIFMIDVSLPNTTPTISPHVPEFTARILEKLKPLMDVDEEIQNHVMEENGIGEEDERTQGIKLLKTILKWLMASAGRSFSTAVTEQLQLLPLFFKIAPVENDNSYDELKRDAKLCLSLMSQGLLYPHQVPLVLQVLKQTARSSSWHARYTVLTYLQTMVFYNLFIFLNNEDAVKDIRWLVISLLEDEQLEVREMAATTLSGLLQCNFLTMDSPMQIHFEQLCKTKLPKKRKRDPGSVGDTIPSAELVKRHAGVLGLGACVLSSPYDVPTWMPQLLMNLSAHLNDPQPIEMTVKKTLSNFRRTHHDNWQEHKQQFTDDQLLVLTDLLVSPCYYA
inactive: [1] 0.047 | [2] -0.054 | [3] -0.204 | [4] -0.03 | entinostat 0.011 | vorinostat 0.127 | citarinostat 0.047 | silmitasertib -0.007 | [5] 0.02 | [6] -0.092 | entospletinib -0.003

POLR2K (UniProt P53803)
active: [6] -0.474
inactive: [1] -0.04 | [2] -0.107 | [3] 0.017 | [4] 0.053 | entinostat -0.01 | vorinostat -0.156 | citarinostat 0.13 | silmitasertib 0.097 | [5] 0.002 | entospletinib 0.24

PIP4P1 isoform 2 (UniProt Q86T03)
inactive: [1] 0.012 | [2] 0.086 | [3] -0.326 | [4] 0.095 | entinostat 0.042 | vorinostat -0.019 | citarinostat 0.01 | silmitasertib 0.054 | [5] 0.043 | [6] -0.031 | entospletinib 0.028

PRMT7 (UniProt Q9NVM4)
inactive: [1] 0.034 | [2] -0.093 | [3] -0.165 | [4] -0.021 | entinostat 0.026 | vorinostat -0.023 | citarinostat -0.032 | silmitasertib 0.067 | [5] -0.103 | [6] -0.05 | entospletinib 0.055

PRPF38B (UniProt Q5VTL8)
inactive: [1] -0.199 | [2] -0.019 | [3] 0.017 | [4] -0.203 | entinostat 0.006 | vorinostat 0.033 | citarinostat 0.028 | silmitasertib -0.246 | [5] -0.006 | [6] -0.19 | entospletinib 0.032

PRKACA (UniProt P17612)
inactive: [1] 0.097 | [2] 0.048 | [3] -0.132 | [4] -0.025 | entinostat -0.019 | vorinostat 0.02 | citarinostat 0.023 | silmitasertib -0.051 | [5] 0.05 | [6] -0.067 | entospletinib 0.007

POLR2G (UniProt P62487)
inactive: [1] 0.061 | [2] 0.153 | [3] -0.008 | [4] 0.003 | entinostat -0.034 | vorinostat -0.148 | citarinostat -0.009 | silmitasertib 0.004 | [5] 0.009 | [6] -0.037 | entospletinib 0.183

PATL1 (UniProt Q86TB9)
Sequence of UniProt Q86TB9 (Q86TB9 whole entry, looked up): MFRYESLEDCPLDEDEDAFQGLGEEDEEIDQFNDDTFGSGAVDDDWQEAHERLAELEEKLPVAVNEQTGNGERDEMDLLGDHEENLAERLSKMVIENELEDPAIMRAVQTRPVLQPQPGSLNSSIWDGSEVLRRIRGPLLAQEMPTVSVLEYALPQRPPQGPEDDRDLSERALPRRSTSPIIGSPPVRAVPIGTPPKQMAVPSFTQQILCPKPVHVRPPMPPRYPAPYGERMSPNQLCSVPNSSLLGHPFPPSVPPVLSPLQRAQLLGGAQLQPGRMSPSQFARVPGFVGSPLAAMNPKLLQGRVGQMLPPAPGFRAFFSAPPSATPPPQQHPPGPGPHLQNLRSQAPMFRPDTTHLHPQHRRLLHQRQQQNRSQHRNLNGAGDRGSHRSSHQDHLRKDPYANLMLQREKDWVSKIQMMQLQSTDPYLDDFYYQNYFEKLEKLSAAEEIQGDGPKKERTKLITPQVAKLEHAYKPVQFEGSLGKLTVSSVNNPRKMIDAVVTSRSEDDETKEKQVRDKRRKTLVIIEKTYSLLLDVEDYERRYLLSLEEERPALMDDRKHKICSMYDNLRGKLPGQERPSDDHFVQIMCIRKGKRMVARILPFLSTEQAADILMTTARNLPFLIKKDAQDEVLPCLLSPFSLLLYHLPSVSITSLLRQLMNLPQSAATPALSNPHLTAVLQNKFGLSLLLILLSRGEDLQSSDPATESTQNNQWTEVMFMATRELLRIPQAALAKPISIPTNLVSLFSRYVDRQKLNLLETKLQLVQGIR
inactive: [1] 0.054 | [2] -0.213 | [3] -0.047 | [4] -0.025 | entinostat 0.052 | vorinostat 0.106 | citarinostat 0.02 | silmitasertib 0.04 | [5] 0.069 | [6] -0.093 | entospletinib 0.076
